{"source": "ChEMBL document CHEMBL3988442", "about": "“University of Dundee, Small-Polar-MMV Screening Library” (2021)", "note": "The whole screen tested about 48,000 compounds, of which about 13,000 (27%) showed an effect of 50% or more. The list shows a part of the results.", "data": [{"test_system": "Wolbachia pipientis", "experiment": "Anti-Wolbachia Cell-Based Screen", "type": "functional", "design": "scale not given: in the data most compounds retested in dose-response had high values", "conditions": "5 µM", "units": {"Percent Effect": "%"}, "values": [{"smiles": "O=C(O)c1ccc(N2CCC(Cc3ccccc3)CC2)nn1", "Percent Effect": 3.318}, {"smiles": "NC(=O)NCC1CCCCN1Cc1nc(-c2ccco2)no1", "note": "(stereo not given)", "Percent Effect": 116.5}, {"smiles": "Cn1ccc(C(=O)N2C[C@@H]3CCN(c4cccnc4)C[C@@H]3C2)n1.O=C(O)C(F)(F)F", "Percent Effect": -11}, {"smiles": "CCCN1CCC2(C1)c1ccccc1S(=O)(=O)N2Cc1ccccc1.O=C(O)C(F)(F)F", "note": "(stereo not given)", "Percent Effect": 16.14}, {"smiles": "Cl.Clc1cccc(N[C@H]2CCCN[C@H]2Cc2ccccc2)c1", "Percent Effect": 152.2}, {"smiles": "Cc1nnc([C@@H]2CCO[C@@H]3CCN(C(=O)Cc4ccccn4)C[C@@H]32)o1", "Percent Effect": -1.99}, {"smiles": "Cc1c(C(C)NC(=O)Nc2ccccc2F)cnn1C", "note": "(stereo not given)", "Percent Effect": 3.461}, {"smiles": "Cn1cnc2c1CCN(Cc1nc(-c3ccco3)no1)C2", "Percent Effect": -0.7314}, {"smiles": "CC1CCCN(S(=O)(=O)N2CCOC3(CCCC3)C2)C1", "note": "(stereo not given)", "Percent Effect": 2.449}, {"smiles": "CNC(=O)CN1CCC(NC(=O)C(C)Oc2ccccc2C#N)CC1", "note": "(stereo not given)", "Percent Effect": 0.1216}, {"smiles": "COc1ccc(CN2CC[C@@H]3[C@H]2CCC(=O)N3c2cnn(C)c2)cc1.O=C(O)C(F)(F)F", "Percent Effect": 83.34}, {"smiles": "Cc1nnsc1C(=O)N1CCN(CC2CC2)[C@@H]2CS(=O)(=O)C[C@@H]21", "Percent Effect": 2.438}, {"smiles": "CC(C)c1cc(NCC2(Cn3cccn3)CC2)n2nccc2n1", "Percent Effect": -2.27}, {"smiles": "O=C(NCCn1nc2ccccn2c1=O)c1cc(C2CC2)[nH]n1", "Percent Effect": 7.505}, {"smiles": "Cn1cc(Br)cc(NC(=O)CC2CCC2)c1=O", "Percent Effect": 5.375}, {"smiles": "Cc1nnc(NCc2ccc(SC(F)F)cc2)o1", "Percent Effect": -21.33}, {"smiles": "Cc1cnn(CC2CN(Cc3cccc(OC(C)C)c3)CCO2)c1", "note": "(stereo not given)", "Percent Effect": 92.31}, {"smiles": "COc1ccc2c(c1)nc1n2[C@@H](CNCc2ccccc2)COC1", "Percent Effect": -7.543}, {"smiles": "CCC(=O)N1CCC(O)(c2ncc(OC)nc2OC)CC1", "Percent Effect": -0.9107}, {"smiles": "Cc1cccc(CN2C(=O)CC[C@@H]3[C@H]2CCN3Cc2nccn2C)n1.O=C(O)C(F)(F)F.O=C(O)C(F)(F)F.O=C(O)C(F)(F)F", "Percent Effect": 16.26}, {"smiles": "CCC1(CO)CCCN(c2ncccc2C#N)C1", "note": "(stereo not given)", "Percent Effect": 13.06}, {"smiles": "CC(C)N(C)CC(=O)N1CCCC(c2ccc(C(=O)O)cc2)C1", "note": "(stereo not given)", "Percent Effect": -10.1}, {"smiles": "COC(=O)C(CNC(=O)Nc1nncs1)Cc1ccc(F)cc1", "note": "(stereo not given)", "Percent Effect": 5.054}, {"smiles": "CC(=O)c1cc(CN2C[C@H]3CC[C@@H]2CN(S(C)(=O)=O)C3)cs1", "Percent Effect": 11.24}, {"smiles": "CC(C)[C@@H]1CN(c2ccc(C(F)(F)F)cn2)C[C@H]1NS(C)(=O)=O", "Percent Effect": -16.11}, {"smiles": "CC(=O)N1CCN2C[C@H](CO)[C@@H](c3ccccc3)[C@H]2C1", "Percent Effect": 95.75}, {"smiles": "CCc1n[nH]c(C2CN(C(=O)Cc3cccs3)CCO2)n1", "note": "(stereo not given)", "Percent Effect": 122.2}, {"smiles": "CC(C)C(=O)N1CCOC2(COCCN(c3ncccn3)C2)C1", "note": "(stereo not given)", "Percent Effect": 1.497}, {"smiles": "CCOc1cc(C(=O)N2CCCC(c3nc(C)c(C)s3)C2)ccn1", "note": "(stereo not given)", "Percent Effect": 118.9}, {"smiles": "CN(C)C(=O)[C@@]12CCO[C@@H]1CCN(Cc1ccc3c(c1)OCO3)C2.O=C(O)C(F)(F)F", "Percent Effect": 104.9}, {"smiles": "COCCN1CCn2cc(CNC(=O)C3CCC3)nc2C1", "Percent Effect": -2.168}, {"smiles": "CCn1cnnc1CNC(=O)N1CCCN(C(C)=O)CC1", "Percent Effect": -5.792}, {"smiles": "CCOCCCNC(=O)CN(c1ccc(C)c(C)c1)S(C)(=O)=O", "Percent Effect": 99.16}, {"smiles": "O=c1cc2c(nn1CN1CCOCC1)CCC2", "Percent Effect": 1.556}, {"smiles": "O=C(CNC(=O)C1CC1)NCC(F)(F)F", "Percent Effect": -16.51}]}]}
